In the library only some 3.3% were active in any assay of this set; here they are far more common.
NS1 inh: influenza NS1 inhibition; Potency, µM (highest dose often 46.1 µM), inactives show at the top dose activity, positive = more growth; hit rate 0.4% among 270,000; calls by dose curve; note: actives are rising curves; nearly all actives have a fitted effect of over 50% in size
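A cell-based growth assay was used: compounds that relieve NS1-induced slow growth of budding yeast raise OD600. Assay medium was yeast nitrogen base with ammonium sulphate and -URA supplement, pH 6.0, with 2% galactose.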
SARS PLpro yeast: inhibitors of SARS-CoV papain-like protease in yeast. S. cerevisiae expressing SARS-CoV PLpro, growth rescue. Potency, µM (top dose mostly 32.9 µM), for inactives: top-dose activity, positive = growth rescue, usual class: activators. hit rate 0.19% among 330,000. AID 485353; calls by dose curve; note: 0% is about no effect; nearly all actives have a fitted effect of over 55% in size
LmPK inhibitor: blocks Leishmania mexicana pyruvate kinase activity; hit rate 0.37% among 290,000; Potency, µM (highest dose often 57.5 µM), without a hit: at the top dose activity change, negative = inhibition, usual class: inhibitors; purified LmPK, Kinase-Glo ATP luminescence, 1 h; note: % is set by controls: 0 for no effect and ±100 for the full control effect
Target sequence (Q27686 whole entry, looked up): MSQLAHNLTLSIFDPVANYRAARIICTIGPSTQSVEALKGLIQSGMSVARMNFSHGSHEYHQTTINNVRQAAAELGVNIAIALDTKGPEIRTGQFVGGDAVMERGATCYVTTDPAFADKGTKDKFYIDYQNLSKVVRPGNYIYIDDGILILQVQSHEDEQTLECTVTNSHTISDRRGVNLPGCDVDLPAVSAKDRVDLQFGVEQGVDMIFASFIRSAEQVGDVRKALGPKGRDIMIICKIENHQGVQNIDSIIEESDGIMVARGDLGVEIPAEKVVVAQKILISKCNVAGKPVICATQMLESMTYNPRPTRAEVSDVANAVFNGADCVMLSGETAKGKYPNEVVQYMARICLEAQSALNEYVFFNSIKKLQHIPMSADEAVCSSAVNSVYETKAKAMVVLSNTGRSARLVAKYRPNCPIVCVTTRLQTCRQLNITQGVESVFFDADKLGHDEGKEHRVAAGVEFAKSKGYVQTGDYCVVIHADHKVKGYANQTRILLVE
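Pyruvate kinase activity monitored as ATP production (luciferase luminescence). Conditions: 0.1 nM enzyme, 0.5 mM PEP, 0.1 mM ADP, 1 h, RT; normalized against uninhibited and no-enzyme wells.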
Sm TGR block: S. mansoni TGR enzyme inhibition; Q962Y6; purified TGR, DTNB reduction, TNB absorbance 405 nm; Potency, µM (top dose mostly 114 µM), without a hit: at the highest dose activity change, negative = inhibition, most hits filed as inhibitors; hit rate 3% among 360,000; note: % is set by controls: 0 for no effect and ±100 for the full control effect; nearly all actives have a fitted effect of over 60% in size
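First, TGR (20 nM dispensed) and NADPH were mixed with compound. Second, a 15 min room-temperature incubation followed. Third, further NADPH and then DTNB were added to start the reaction. Finally, TNB absorbance was monitored kinetically.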
TbPYK inhibitor: blocks Trypanosoma brucei pyruvate kinase; Q57TT1; TbPYK enzyme, Kinase-Glo Plus ATP luminescence, 45 min; Potency, µM (top dose mostly 76.8 µM), without a hit: top-dose activity, negative = inhibition, most hits filed as inhibitors; hit rate 0.12% among 410,000; note: % is set by controls: 0 for no effect and ±100 for the full control effect; nearly all actives have a fitted effect of over 50% in size
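Luminescent Kinase-Glo Plus end-point after 45 min room-temperature reaction of T. brucei pyruvate kinase started with 130 uM ADP (final). Buffer TEA 50 mM pH 7.2 with KCl, MgCl2, BSA, Tween-20; titration-based qHTS with fitted concentration-effect curves.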
RE007 growth inh: less growth of the S. pombe RE007 Vpr strain | S. pombe RE007 Vpr strain, BacTiter-Glo ATP luminescence, 24 h | Potency, µM (series often up to 92.2 µM), inactives show at the highest dose activity change, negative = less growth, hits mostly inhibitors | hit rate 0.21% among 360,000; active = well fitted falling curve with a large enough effect; inconclusive = small, poorly fitted or top-dose-only effect; inactive = no such curve, though single readings can be large or run the other way; note: % is set by controls: 0 for no effect and ±100 for the full control effect; nearly all actives have a fitted effect of over 50% in size
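Fission yeast RE007 carrying one integrated HIV-1 vpr copy, seeded at OD 0.01 in PMG+AL medium with 23 nL pinned compound. Grown 24 h at 30 degrees; viability read by BacTiter-Glo luminescence after 5 min.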
Numbers without * were called inactive; ? = inconclusive; . = no result shown; [ ] = dose if it differs, or a comment. Unless noted, calls come from the whole dose curve; as a rule, active = well fitted curve in the direction sought with a large enough effect; inconclusive = small, poorly fitted or top-dose-only effect, or another doubt; inactive = no such curve, though single readings can be large; an effect the other way counts as inactive or inconclusive. Potency is the fitted concentration of half-maximal effect.

SMILES	NS1 inh	SARS PLpro yeast	LmPK inhibitor	Sm TGR block	TbPYK inhibitor	RE007 growth inh
O=C(CC1Nc2cccc3cccc(c23)NC1=O)Nc1ccccc1 (configuration not stated)	29%	5%	-2%	-11%	-7%	2%
CCOC(=O)c1ccc(-n2c(CCC(=O)O)ccc2-c2ccc(Br)cc2)cc1	.	.	.	20µM*	3%	.
O=S(=O)(Cc1ccccc1)Cc1cnc(Cl)s1	-2%	5%	0%	40µM*	4%	19%
Cc1cc(Cl)ccc1OCC(=O)N1CCC(c2nc3ccccc3o2)CC1	.	.	.	4%	0%	.
Cc1cc2ccccc2c[n+]1CC(O)C[n+]1cc2ccccc2cc1C	1%	.	.	.	.	.
NC(N)=NS(=O)(=O)c1ccc(NC(=S)NC(=O)/C=C/c2ccccc2)cc1	16%	3%	5%	89µM*	-12%	0%
O=C1NC(=O)C(Cc2cccs2)C(=O)N1	2%	-3%	-2%	40µM*	?	-14%
CCOc1ccc(C2C(C(=O)c3ccc(C)o3)=C(O)C(=O)N2c2nc(C)c(C(=O)OC)s2)cc1 (configuration not stated)	16%	0%	5%	45µM*	0%	-13%
Cc1ccc(-c2csc(=S)n2CC(=O)OCC(=O)NCc2ccco2)cc1	-7%	-2%	1%	40µM*	-11%	-3%
CCOC(=O)c1cnc2c(ccc3ccccc32)c1Nc1ccc(C(C)=O)cc1	.	.	.	-3%	0%	.
CCCc1ccc(-c2ccc(F)c(N)c2)nc1	-22%	4%	16µM*	-5%	-2%	-18%
Cc1ccc(NC2=C(NC(=O)c3ccccc3)C(=O)c3ccccc3C2=O)cc1Cl	-33%	-48%	7.1µM*	1.6µM*	?	?
C#CCOCCOCCOCCNc1nc(N2CCN(C(=O)[C@H](CCC(=O)O)n3cc(C(N)Cc4ccc(O)cc4)nn3)CC2)nc(N2CCN(C(=O)[C@H](CCCCN)n3cc(C(N)[C@H](C)CC)nn3)CC2)n1 (some centres not stated)	3%	-3%	-5%	32µM*	.	.
CC(=O)c1ccc(NC(=O)c2cc(-c3ccc(Cl)c(Cl)c3)on2)cc1	.	.	.	9%	2%	.
Cc1ccc(-n2[nH]c(C)c(C=Nc3ccc(Br)cn3)c2=O)cc1	.	0%	-19%	-2%	-1%	-20%
CC(=O)N1CCc2cc(C(=O)CN3CCCN(Cc4ccc(F)cc4)C3)ccc21	3%	-6%	1%	45µM*	.	.
CCN(CC)C(=O)Cn1ncc2c([nH]c3ccc(C)cc32)c1=O	.	.	.	3%	-3%	.
O=c1c(C(c2ccc(O)cc2)c2c(O)nc3n(c2=O)CCCS3)c(O)nc2n1CCCS2	-3%	-17%	5%	56µM*	-16%	3%
Cc1occc1-c1n[nH]c(=S)n1-c1ccccc1	9%	3%	?	7%	18µM*	-1%
Cc1ccc(C(=O)N/C(=C/c2ccco2)C(=O)N2CCC(C)CC2)cc1	9%	13%	-6%	50µM*	-6%	1%
CCOc1ccccc1NC(=O)CSc1nnc(CC)c(CC)n1	.	.	.	4%	14%[15.4 µM]	.
CC(C)CCn1c(=O)c2cccnc2n(CC(=O)Nc2ccc(F)cc2)c1=O	.	.	.	7%	2%	.
Cc1ccc(C(=O)c2cnc3cc4c(cc3c2S(=O)(=O)c2ccccc2)OCCO4)cc1	?	-8%	1%	-23%	-3%	-13%
Cc1ccc2nc(Cl)c(C3CC(c4ccco4)=NN3C(=O)CCCC(=O)O)cc2c1 (configuration not stated)	9%	1%	0%	35µM*	-23%	1%
Nc1ccc2oc(Cc3ccc(Cl)cc3)nc2c1	.	.	.	14µM*	?	.
SMILES	NS1 inh	SARS PLpro yeast	LmPK inhibitor	Sm TGR block	TbPYK inhibitor	RE007 growth inh
Nc1nc(Cl)nc(N(c2ccccc2)c2ccccc2)n1	-6%	13%	3%	-8%	-3%	6%
Cc1cccc(-c2nc(CS(=O)CC(=O)NC3CCCC3)c(C)o2)c1 (configuration not stated)	?	1%	6%	13µM*	4%	-2%
CCCOc1ccccc1NC(=O)c1ccc(N)cc1	-16%	-2%	0%	8%	-4%	-15%
O=C(C1CC1)N(Cc1ccco1)c1nc(-c2ccccc2)cs1	-4%	-7%	-11%	32µM*	-3%	-11%
Nc1nccc(Nc2ccc(S(N)(=O)=O)cc2)n1	-3%	.	.	.	.	.
CCC(CC)C(=O)Nc1nnc(S(=O)(=O)N(C)c2cc(C)cc(C)c2)s1	.	.	.	-11%	2%	.
O=C(O)c1c(Cl)c(Cl)c(Cl)c(Cl)c1C(=O)Nc1ccc2cn[nH]c2c1	-6%	.	.	.	.	.
Cc1ccc(/C=C2\Sc3ccccc3C2=O)s1	-6%	2%	11µM*	11%	-3%	-14%
COc1ccc(NC(=O)CCS(=O)(=O)c2ccc3c(c2)CCCN3C(C)=O)cc1	-2%	-8%	-2%	1%	3%	0%
O=C(O)C/C(=C\c1ccccc1)C(=O)O	-2%	.	.	.	.	.
Cc1ccc2[nH]c(=O)c(C(c3nnnn3CC3CCCO3)N3CCc4ccccc4C3)cc2c1 (configuration not stated)	3%	1%	0%	25µM*	-24%	4%
C=CCS(=O)(=O)c1nc2ccccc2s1	-9%	-45%	-8%	14µM*	0%	-24%
O=C(NC(=S)Nc1ccc(O)cc1)c1ccccc1Cl	6%	-2%	-4%	?	4%	-2%
CCOC(=O)/C=C/C(=O)OCC(=O)NCc1ccccc1	-41%	-21%	-1%	25µM*	-2%	-18%
CCOC(=O)c1c(NC(=O)COc2ccc(Cl)cc2Cl)sc2c1CCCCC2	.	.	.	5%	1%	.
C=CCN1CC(C(=O)N(CCCN(C)C)C(=O)NCC)CC2c3cccc4[nH]cc(c34)CC21 (configuration not stated)	.	.	.	.	-8%	.
Cc1ccccc1NC(=O)CNC(=O)Cc1cccc2ccccc12	.	1%	.	0%	-3%	-7%
CCc1ccc(NC(=O)CSc2nc3c(c(=O)[nH]2)CN(Cc2ccc(C)cc2)CC3)cc1	.	.	.	5%	2%	.
COc1cc(C(=O)NCc2ccc3c(c2)CCN3C(=O)c2ccncc2)cc(OC)c1OC	.	.	.	0%	2%	.
CCc1nn(C(CC)C(=O)NCc2ccc(OC)c(OC)c2)c(=O)c2cc3oc(C)cc3n12 (configuration not stated)	.	.	.	5%	3%	.
Cc1[nH]c2ccccc2c1CC(=O)O	4%	1%	4%	45µM*	0%	9%
COCCn1cnc2c(c1=O)c1nc3ccccc3nc1n2/N=C/c1ccco1	1%	3%	2%	45µM*	-3%	-16%

Screening results deposited in PubChem by National Center for Advancing Translational Sciences (NCATS).
